Measured values published in PubChem BioAssay (NCI).
The panel holds about 83,000 compounds, 20% with a hit somewhere; the sample as a whole holds those more often.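 Compound tested at a single concentration for 48 hours in 96-well plates; a percent growth value below 10 was scored as active.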 Unmarked numbers belong to inactive results. Calls of active or inactive are those of the source.

Columns and labels:
Assay in all cases: NCI-60 one-dose screen, 48 h (100 = growth as untreated, 0 = no growth, -100 = all killed)
Conditions in all cases: 10 µM unless noted
[1] = system: HCT-15 colon
[2] = system: HT29 colon
[3] = system: SNB-75 CNS
[4] = system: SNB-19 CNS
[5] = system: U251 CNS
[6] = system: PC-3 prostate
[7] = system: SK-MEL-5 melanoma
[8] = system: UACC-62 melanoma
[9] = system: LOX IMVI melanoma
[10] = system: SK-MEL-28 melanoma

| Compound | growth [1] | growth [2] | growth [3] | growth [4] | growth [5] | growth [6] | growth [7] | growth [8] | growth [9] | growth [10] |
| --- | --- | --- | --- | --- | --- | --- | --- | --- | --- | --- |
| CC[n+]1c(/C=C/C=C2\N(C)c3ccccc3C2(C)C)sc2ccccc21 | 6.66% (active) | 6.94% (active) | 28.8% | 31.9% | 10.8% | 17.4% | -89.7% (active) | 12.4% | 2.76% (active) | 37.1% |
| Cc1ncc(-c2ccnc(Nc3ccc(S(C)(=O)=O)cc3)n2)n1C(C)C | 1.34% (active) | -16.6% (active) | -37.9% (active) | 7.36% (active) | 3.47% (active) | -11.1% (active) | -55.5% (active) | -71.5% (active) | 3.16% (active) | -41.8% (active) |
| Cc1ccc2oc(=O)cc(-c3cc(-c4cc5ccccc5oc4=O)nc(N)c3C#N)c2c1 | 91.1% | 68.3% | 34% | 75.8% | 54.3% | 69% | 60.8% | 81.5% | 78.2% | 76.7% |
| N[C@@H]1CCCN(c2c(/C=C3\SC(=O)NC3=O)cccc2-c2ccccc2)C1 | 63.9% | 55% | -14.1% (active) | 1.97% (active) | 13.9% | 47.5% | 55% | 62.2% | 72.6% | 73.8% |
| Brc1ccc([I+]c2ccc(Br)cc2)cc1 | 49.3% | 5.37% (active) | -82.2% (active) | -92.4% (active) | -85% (active) | 24.7% | -82.9% (active) | 27% | 20.4% | -14.6% (active) |
| O=C(N/N=C/c1ccc(Cl)cc1)c1cc(-c2cc3ccccc3o2)nn1-c1ccccc1 | 93% | 107% | 86.5% | 94.5% | 96% | 89.6% | 56.3% | 83.7% | 84.7% | 99.7% |
| Cc1[nH]n(C(N)=S)c(=O)c1N=Nc1ccc(S(=O)(=O)Nc2ccncn2)cc1 | 113% | 105% | 73.7% | 99.8% | 113% | 77.1% | 94.6% | 101% | 87.4% | 98.9% |
| O=C1CC(c2ccc(Cl)cc2)c2ncn(-c3cccc(Cl)c3)c2N1 (stereo not given) | 27.7% | 28.8% | 36.2% | 50% | 36.3% | 67.7% | 34.1% | 33.9% | 47.5% | 54.8% |
| CCN(CCN(C)C)C(=O)CNCc1cc(C(N)=O)ccn1 | 102% | 80% | 98.6% | 104% | 87.5% | 79.5% | 95.4% | 105% | 99.5% | 110% |
| COc1ccc2c(c1OC)C(=O)O[C@@H]2[C@H]1c2c(c(C#CC#Cc3ccc(F)c(F)c3)c3c(c2OC)OCO3)CCN1C | 56.8% | 92.3% | 89.6% | 103% | 88.4% | 50.8% | 66.2% | 69.5% | 90.9% | 96.3% |
| CCc1nc2ccc(Cc3ccc(C(=O)NO)cc3)cc2c(=O)n1CCc1ccccc1 | -43.2% (active) | -40.8% (active) | -20.8% (active) | -44.9% (active) | -71.4% (active) | -66.5% (active) | -65.6% (active) | -57.7% (active) | -76.2% (active) | -36% (active) |
| CN(C)CCn1c(=O)c2c3cc4c(cc3n(CCN(C)C)c2c2ccc(Cl)cc21)OCO4 | 43.3% | 25.1% | 70.8% | 34.3% | 44.6% | 36.2% | 52.8% | 76.9% | -88.2% (active) | 87% |
| Cc1cc2c(-c3nc4ccccn4c3Nc3cccc4ccccc34)c(O)c(O)cc2c(O)c1-c1c(C)cc2c(-c3nc4ccccn4c3Nc3cccc4ccccc34)c(O)c(O)cc2c1O | 41.4% | 27.5% | 30% | 15.6% | 12.9% | 16% | 1.82% (active) | 1.11% (active) | 9.84% (active) | 34.5% |
| CCN(CC)CCOc1ccc(/C(=C(\C)c2ccc(Cl)cc2)c2ccc(Cl)cc2)cc1 | 21.7% | 8.96% (active) | 116% | 79.3% | 54% | 70.7% | 38% | 88.4% | 35.4% | 75.6% |
| NC(=O)N1N=C(c2ccc(Cl)cc2)CC1c1cn(-c2ccccc2)nc1-c1ccc(Cl)cc1 (stereo not given) | 72% | 51.1% | -10.5% (active) | 44% | 46% | 52.8% | 79% | 61.7% | 55.9% | 78.4% |
| COc1ccc2c(CCc3ccc(Cl)cc3)c3[n+](cc2c1OC)CCc1cc2c(cc1-3)OCO2 | 111% | 43.1% | 58% | 28.3% | 22.4% | 36.4% | 18.2% | 30.1% | 50.9% | 27.6% |
| CO[C@H](C(=O)N[C@@H](CCCCNC(=O)OCc1ccccc1)C(=O)OC(C)(C)C)[C@@H]1Cc2cc3cc(OC4CC(OC5CC(O)C(O)C(C)O5)C(O)C(C)O4)c(C)c(O)c3c(O)c2C(=O)[C@H]1OC1CC(OC2CC(OC3CC(C)(O)C(O)C(C)O3)C(O)C(C)O2)C(O)C(C)O1 (stereo not given in full) | 26.6% | 2.05% (active) | -94.3% (active) | -51.6% (active) | -82.3% (active) | 3.14% (active) | -97.7% (active) | -62.7% (active) | -62.8% (active) | -55.7% (active) |
| O=C(/C=C/c1ccc2c(c1)OCO2)c1c(O)c2ccccc2oc1=O | 97.1% | 96.6% | 87.7% | 115% | 101% | 95.9% | 111% | 96.7% | 94.6% | 112% |
| CCCS(=O)(=O)Nc1ccc(F)c(C(=O)c2c[nH]c3ncc(-c4ccc(Cl)cc4)cc23)c1F | 28.4% | 4.44% (active) | 8.13% (active) | 40.4% | 18.5% | 21.8% | 15.9% | -22.6% (active) | 16.5% | 1.65% (active) |
| COc1cc(C(=O)NNC(=O)c2ccc(NC(=O)CCl)cc2)cc(OC)c1OC | 86.4% | 60.5% | 87.4% | 88.9% | 11.1% | 66.1% | 77.9% | 66.9% | 28.9% | 86.9% |
| O=C1C=CC2(NN=C(c3ccccc3)N2c2ccc(Cl)cc2)c2cccc(O)c21 (stereo not given) | 18.7% | 73% | 33.1% | 34.8% | 18.1% | 39.1% | -70.2% (active) | -33.1% (active) | 2.09% (active) | 52.6% |
| Cn1nccc1Nc1nccc(-c2ccn([C@H](CO)c3ccc(Cl)c(F)c3)c(=O)c2)n1 | 94.1% | 19.9% | 101% | 94.1% | 86.2% | 111% | 70.7% | 9.88% (active) | 58.5% | 16.9% |
